Inconclusive results are not listed. Calls of active or inactive are those of the source. Unless noted, calls come from the whole dose curve; as a rule, active = well fitted curve in the direction sought with a large enough effect in the repeat runs; inconclusive = weak or mixed curves; inactive = no such curve, though single readings can be large; an effect the other way counts as inactive or inconclusive.
Key:
[1] = qHTS assay to identify small molecule HDAC inhibitors - cell viability counter screen (AID 1259365); note: series mostly up to about 92 µM; nearly all actives have a fitted effect of over 50% in size
Procedure, shortened: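 To flag cytotoxic hits, 1,500 wild-type HCT-116 cells per well, plated the day before, receive test compounds for 2hr at 37 C before CellTiter-Glo reagent and a luminescence read.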

[2] = qHTS assay to identify small molecule agonists of the sonic hedgehog signaling (Shh) pathway - cell viability counter screen (AID 1259366); note: nearly all actives have a fitted effect of over 50% in size
Procedure, shortened: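 Fluorescence from CellTiter-Fluor reports live cells in this counter screen. NIH/3T3-derived Gli1-Luc reporter cells receive test compounds for 24hr at 37C; reagent goes in at 23hr.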

[3] = qHTS assay to identify small molecule antagonists of the sonic hedgehog signaling (Shh) pathway - cell viability counter screen (AID 1259367); note: nearly all actives have a fitted effect of over 55% in size
Procedure, shortened: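 Cells: 3T3 Gli1-Luc, 2,000/well, 4 hr pre-incubation. Compounds in DMSO, then conditioned medium. Incubation 24 hr, 37C, 5% CO2. CellTiter-Fluor at 23 hr, 1 hr, fluorescence.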

[4] = qHTS assay to identify small molecule agonists of the sonic hedgehog signaling (Shh) pathway (AID 1259368; calls by dose curve;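 note: NIH/3T3-derived 3T3Gli1-Luc cells carrying a stable Gli1-driven firefly luciferase reporter; series mostly up to about 92 µM; nearly all actives have a fitted effect of over 15% in size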)
Procedure, shortened: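 NIH/3T3-derived 3T3Gli1-Luc cells with stably integrated Gli1-driven firefly luciferase, 2,000 cells/well, compounds added after 4 hr. Incubated 24 hr at 37C, 5% CO2; luminescence read after 30 min with luciferase reagent at room temperature.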

[5] = qHTS assay to identify small molecule antagonists of the sonic hedgehog signaling (Shh) pathway (AID 1259369; calls by dose curve; note: nearly all actives have a fitted effect of over 45% in size)
Procedure, shortened: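 NIH/3T3-derived Gli1-Luc reporter cells plated 4 h, dosed with compound, then stimulated with conditioned medium for 24 h at 37 C. Firefly luciferase luminescence read after 30 min with detection reagent at room temperature.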

[6] = qHTS assay to identify small molecule agonists of the androgen receptor (AR) signaling pathway in the presence of an antagonist - cell viability counter screen (AID 1259379);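 note: MDA-kb2 human breast cancer cells carrying an MMTV luciferase reporter; series mostly up to about 92 µM; nearly all actives have a fitted effect of over 25% in size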
Procedure, shortened: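 MDA-kb2 cells (MMTV-luciferase, AR/GR), 3,000/well, 5 h attachment, then 3.0 µM nilutamide (final) and compounds at 15 concentrations. Viability by CellTiter-Fluor fluorescence after 16 h at 37 °C, 0% CO2, in the reporter wells.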

[7] = qHTS assay to identify small molecule agonists of the estrogen receptor beta (ER-beta) signaling pathway - cell viability counter screen (AID 1259380); note: nearly all actives have a fitted effect of over 30% in size
Procedure, shortened: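 ER-beta-UAS-bla HEK293T cells in medium with 2% charcoal-stripped FBS, pre-incubated 6 hr, then treated 16 hr at 37C. Cytotoxicity read in the same wells by CellTiter-Glo luminescence after 30 min at room temperature.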

[8] = qHTS assay to identify small molecule antagonists of the estrogen receptor beta (ER-beta) signaling pathway - cell viability counter screen (AID 1259382);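 note: HEK293T cells carrying ER-beta-UAS-bla reporter stimulated with estradiol; series mostly up to about 92 µM; nearly all actives have a fitted effect of over 55% in size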
Procedure, shortened: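 ER-beta-UAS-bla HEK293T cells in 2% charcoal-stripped FBS medium, treated with compound plus 1 nM 17-beta-estradiol for 16 h at 37C. Viability read by CellTiter-Glo luminescence after 30 min at room temperature in the same wells.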

[9] = qHTS assay to identify small molecule agonists or antagonists of the thyroid stimulating hormone receptor (TSHR) signaling pathway - wild type cell line counter screen (AID 1259384; calls by dose curve)
Procedure, shortened: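 Counter screen in untransfected Hek293: compounds (15-point titration, triplicate) plus phosphodiesterase inhibitor Ro20-1724 added after 18 h plating; 30 min RT. Intracellular cAMP via competitive d2/cryptate immunoassay, 1 h incubation.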

[10] = target: Thyrotropin receptor (Homo sapiens) (UniProt P16473); experiment: qHTS assay to identify small molecule antagonists of the thyroid stimulating hormone receptor (TSHR) signaling pathway (AID 1259385; calls by dose curve; note: nearly all actives have a fitted effect of over 20% in size)
Chain of Thyrotropin receptor (Homo sapiens) (P16473 whole entry, looked up): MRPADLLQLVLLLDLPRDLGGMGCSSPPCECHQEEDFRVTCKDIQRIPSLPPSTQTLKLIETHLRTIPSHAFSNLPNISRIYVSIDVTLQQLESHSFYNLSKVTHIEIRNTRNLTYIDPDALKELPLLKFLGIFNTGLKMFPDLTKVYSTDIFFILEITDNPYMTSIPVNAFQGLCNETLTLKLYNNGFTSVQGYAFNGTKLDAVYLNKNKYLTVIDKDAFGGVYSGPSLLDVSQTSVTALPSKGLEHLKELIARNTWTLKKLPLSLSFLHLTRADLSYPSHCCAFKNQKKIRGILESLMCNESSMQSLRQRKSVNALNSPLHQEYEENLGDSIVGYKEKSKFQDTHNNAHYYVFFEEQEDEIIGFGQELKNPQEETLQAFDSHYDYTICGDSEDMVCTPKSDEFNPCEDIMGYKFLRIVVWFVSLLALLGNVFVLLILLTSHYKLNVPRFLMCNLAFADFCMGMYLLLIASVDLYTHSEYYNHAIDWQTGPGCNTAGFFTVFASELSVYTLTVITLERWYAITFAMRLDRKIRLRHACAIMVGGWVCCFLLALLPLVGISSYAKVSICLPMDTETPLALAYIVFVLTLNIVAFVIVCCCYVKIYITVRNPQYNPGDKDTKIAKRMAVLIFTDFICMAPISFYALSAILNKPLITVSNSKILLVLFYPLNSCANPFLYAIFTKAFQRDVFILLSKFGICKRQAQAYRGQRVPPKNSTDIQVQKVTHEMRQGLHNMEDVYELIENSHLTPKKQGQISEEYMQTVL
Procedure, shortened: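 Antagonist mode: compound-treated TSHR-expressing HEK293 cells were stimulated with 1.5 ng/mL TSH (final) in presence of Ro20-1724 for 30 min at RT. HTRF cAMP detection after 1 h; each compound tested at 15 concentrations, triplicate.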

[11] = qHTS assay to identify small molecule agonists of the estrogen receptor alpha (ER-alpha) signaling pathway in the presence of an antagonist - cell viability counter screen (AID 1259386);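 note: series mostly up to about 92 µM; cells exposed to compounds for 22 h at 37 °C before the viability read; nearly all actives have a fitted effect of over 30% in size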
Procedure, shortened: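 Cell viability in VM7Luc4E2 cells (endogenous full-length ER-alpha) measured by CellTiter-Fluor fluorescence in the same wells as the luciferase screen. Cells pre-cultured 5 days in charcoal-stripped serum, then treated 22 h with compounds at 15 concentrations plus 10.0nM ICI-182,780.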

[12] = target: Progesterone receptor (Homo sapiens) (UniProt P06401); experiment: qHTS assay to identify small molecule antagonists of the progesterone receptor (PR) signaling pathway (AID 1346795; active = well fitted inhibition curve with a large enough effect in the signal ratio in the repeat runs, not every such curve was filed as active; the % refers to the signal ratio)
Chain of Progesterone receptor (Homo sapiens) (P06401 whole entry, looked up): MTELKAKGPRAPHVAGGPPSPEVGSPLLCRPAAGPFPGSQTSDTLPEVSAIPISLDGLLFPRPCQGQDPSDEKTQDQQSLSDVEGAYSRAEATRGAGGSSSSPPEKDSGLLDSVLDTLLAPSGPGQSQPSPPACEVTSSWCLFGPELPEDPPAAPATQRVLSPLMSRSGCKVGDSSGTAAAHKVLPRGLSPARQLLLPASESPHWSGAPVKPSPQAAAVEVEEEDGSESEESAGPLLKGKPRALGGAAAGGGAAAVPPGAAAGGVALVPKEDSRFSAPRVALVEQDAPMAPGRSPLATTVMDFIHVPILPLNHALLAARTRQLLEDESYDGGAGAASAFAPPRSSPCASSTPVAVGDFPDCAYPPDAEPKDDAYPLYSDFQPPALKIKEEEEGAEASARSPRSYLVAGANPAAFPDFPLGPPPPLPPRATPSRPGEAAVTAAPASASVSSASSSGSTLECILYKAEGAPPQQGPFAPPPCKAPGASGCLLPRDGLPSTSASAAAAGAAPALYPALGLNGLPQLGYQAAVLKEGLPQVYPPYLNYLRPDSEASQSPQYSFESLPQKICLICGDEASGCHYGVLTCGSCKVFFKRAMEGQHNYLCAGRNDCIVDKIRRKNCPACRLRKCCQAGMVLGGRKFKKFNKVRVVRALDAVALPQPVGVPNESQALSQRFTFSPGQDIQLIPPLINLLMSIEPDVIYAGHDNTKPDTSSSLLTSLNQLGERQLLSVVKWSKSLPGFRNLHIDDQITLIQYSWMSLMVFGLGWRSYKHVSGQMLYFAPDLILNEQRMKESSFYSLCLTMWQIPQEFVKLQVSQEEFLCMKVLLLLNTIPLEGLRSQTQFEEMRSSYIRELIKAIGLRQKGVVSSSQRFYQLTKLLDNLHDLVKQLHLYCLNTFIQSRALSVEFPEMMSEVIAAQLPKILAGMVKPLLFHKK
Procedure, shortened: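 Screening used a GripTite HEK293T line with PR-responsive UAS-beta-lactamase. Cells were challenged with compound in the presence of 1 nM R5020 final for 16 hr at 37C; B/G FRET substrate, 2 hr room temperature, fluorescence.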

[13] = qHTS assay to identify small molecule antagonists of the progesterone receptor (PR) signaling pathway - cell viability counter screen (AID 1346798); note: series mostly up to about 92 µM; nearly all actives have a fitted effect of over 50% in size
Procedure, shortened: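 Measures cytotoxicity in parallel with the PR antagonist reporter read: HEK293T PR-UAS-bla cells get compound and R5020 for 16 hr, and remaining viable cells are quantified by CellTiter-Glo luminescence.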

[14] = qHTS assay to identify small molecule antagonists of the TGF-beta/Smad signaling pathway - cell viability counter screen (AID 1346824); note: nearly all actives have a fitted effect of over 50% in size
Procedure, shortened: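 Cytotoxicity counter-screen run in the same wells as the beta-lactamase Smad reporter read: CellTiter-Glo luminescence after 30 min at room temperature. HEK 293T SBE-bla cells had 5 hr compound exposure at 37 C with TGF-beta1 (0.25 ng/mL stock).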

[15] = target: Estrogen receptor (Homo sapiens) (UniProt P03372); experiment: qHTS assay to identify small molecule agonists of the estrogen receptor alpha (ER-alpha) signaling pathway in the presence of an antagonist (AID 1259383; calls by dose curve; note: top concentration of the series differs between compounds; nearly all actives have a fitted effect of over 15% in size)
Chain of Estrogen receptor (Homo sapiens) (P03372 whole entry, looked up): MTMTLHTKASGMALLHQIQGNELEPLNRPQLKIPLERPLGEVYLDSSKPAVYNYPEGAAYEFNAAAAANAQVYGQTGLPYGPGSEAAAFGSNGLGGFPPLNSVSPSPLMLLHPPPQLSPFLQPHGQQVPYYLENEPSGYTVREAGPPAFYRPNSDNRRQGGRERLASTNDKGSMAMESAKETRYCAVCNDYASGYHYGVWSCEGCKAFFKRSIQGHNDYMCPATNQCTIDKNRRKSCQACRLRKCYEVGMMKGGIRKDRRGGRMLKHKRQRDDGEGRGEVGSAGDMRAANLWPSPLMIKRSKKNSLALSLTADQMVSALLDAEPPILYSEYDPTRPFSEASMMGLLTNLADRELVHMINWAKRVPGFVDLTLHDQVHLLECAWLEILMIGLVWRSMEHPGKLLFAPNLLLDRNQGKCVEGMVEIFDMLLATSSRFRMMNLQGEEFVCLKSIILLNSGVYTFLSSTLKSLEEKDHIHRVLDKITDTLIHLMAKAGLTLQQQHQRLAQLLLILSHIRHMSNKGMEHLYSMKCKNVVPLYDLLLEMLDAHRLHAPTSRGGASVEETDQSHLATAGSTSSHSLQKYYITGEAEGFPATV
Procedure, shortened: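 VM7Luc4E2 cells express endogenous full-length ER-alpha with an ERE-luciferase reporter and were hormone-deprived for 5 days. Compounds at 15 concentrations were added with 10.0nM ICI-182,780 for 22hr at 37C. Luminescence was read with ONE-Glo.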

[16] = target: Progesterone receptor (Homo sapiens) (UniProt P06401); experiment: qHTS assay to identify small molecule agonists of the progesterone receptor (PR) signaling pathway (AID 1346784; calls by dose curve; note: nearly all actives have a fitted effect of over 30% in size)
Procedure, shortened: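 Seed PR-UAS-bla HEK 293T cells (2% charcoal-stripped FBS), incubate 6 hr at 37C; add compounds in DMSO, 16 hr at 37C; add LiveBLAzer B/G substrate, 2 hr RT; read fluorescence intensity.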

[17] = qHTS assay to identify small molecule agonists of the progesterone receptor (PR) signaling pathway - cell viability counter screen (AID 1346799; calls by dose curve; note: nearly all actives have a fitted effect of over 45% in size)
Procedure, shortened: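 Using the same plates as the PR reporter screen, HEK293T PR-UAS-bla cells received compounds for 16 hr at 37C and were then lysed with CellTiter-Glo; luminescence was read 30 min later at room temperature.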

[18] = target: Estrogen receptor beta (Homo sapiens) (UniProt Q92731); experiment: qHTS assay to identify small molecule agonists of the estrogen receptor beta (ER-beta) signaling pathway (AID 1259377; active = well fitted activation curve with a large enough effect in the signal ratio in the repeat runs, not every such curve was filed as active; the % refers to the signal ratio)
Chain of Estrogen receptor beta (Homo sapiens) (Q92731 whole entry, looked up): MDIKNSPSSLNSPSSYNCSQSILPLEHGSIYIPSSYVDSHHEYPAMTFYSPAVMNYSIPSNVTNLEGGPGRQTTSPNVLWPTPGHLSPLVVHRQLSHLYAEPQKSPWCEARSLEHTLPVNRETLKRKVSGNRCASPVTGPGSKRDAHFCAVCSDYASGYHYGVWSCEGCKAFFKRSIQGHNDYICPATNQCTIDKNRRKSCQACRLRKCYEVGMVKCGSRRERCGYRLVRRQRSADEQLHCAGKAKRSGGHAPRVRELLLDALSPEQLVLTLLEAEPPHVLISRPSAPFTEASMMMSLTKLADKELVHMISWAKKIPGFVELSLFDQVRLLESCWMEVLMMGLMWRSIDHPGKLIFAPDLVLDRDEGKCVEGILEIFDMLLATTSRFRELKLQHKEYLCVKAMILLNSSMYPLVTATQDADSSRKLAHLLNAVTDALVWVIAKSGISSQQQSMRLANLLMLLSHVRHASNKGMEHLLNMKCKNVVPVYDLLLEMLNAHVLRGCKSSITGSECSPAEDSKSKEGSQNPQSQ
Procedure, shortened: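 Screening used GripTite ER-beta-UAS-bla cells held in 2% charcoal-stripped FBS medium. After overnight (16 hr) compound incubation at 37C, beta-lactamase activity was detected with a FRET substrate by fluorescence.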

[19] = target: Estrogen receptor beta (Homo sapiens) (UniProt Q92731); experiment: qHTS assay to identify small molecule antagonists of the estrogen receptor beta (ER-beta) signaling pathway (AID 1259378; active = well fitted inhibition curve with a large enough effect in the signal ratio in the repeat runs, not every such curve was filed as active; the % refers to the signal ratio)
Procedure, shortened: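 Antagonist mode: compounds added to beta-lactamase reporter HEK293T ER-beta-UAS cells stimulated with E2 (1nM final), 16 hr at 37C. LiveBLAzer B/G FRET substrate, 2 hours room temperature, fluorescence read-out.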

[20] = target: Androgen receptor (Homo sapiens) (UniProt P10275); experiment: qHTS assay to identify small molecule agonists of the androgen receptor (AR) signaling pathway in the presence of an antagonist (AID 1259381; calls by dose curve; note: nearly all actives have a fitted effect of over 15% in size)
Chain of Androgen receptor (Homo sapiens) (P10275 whole entry, looked up): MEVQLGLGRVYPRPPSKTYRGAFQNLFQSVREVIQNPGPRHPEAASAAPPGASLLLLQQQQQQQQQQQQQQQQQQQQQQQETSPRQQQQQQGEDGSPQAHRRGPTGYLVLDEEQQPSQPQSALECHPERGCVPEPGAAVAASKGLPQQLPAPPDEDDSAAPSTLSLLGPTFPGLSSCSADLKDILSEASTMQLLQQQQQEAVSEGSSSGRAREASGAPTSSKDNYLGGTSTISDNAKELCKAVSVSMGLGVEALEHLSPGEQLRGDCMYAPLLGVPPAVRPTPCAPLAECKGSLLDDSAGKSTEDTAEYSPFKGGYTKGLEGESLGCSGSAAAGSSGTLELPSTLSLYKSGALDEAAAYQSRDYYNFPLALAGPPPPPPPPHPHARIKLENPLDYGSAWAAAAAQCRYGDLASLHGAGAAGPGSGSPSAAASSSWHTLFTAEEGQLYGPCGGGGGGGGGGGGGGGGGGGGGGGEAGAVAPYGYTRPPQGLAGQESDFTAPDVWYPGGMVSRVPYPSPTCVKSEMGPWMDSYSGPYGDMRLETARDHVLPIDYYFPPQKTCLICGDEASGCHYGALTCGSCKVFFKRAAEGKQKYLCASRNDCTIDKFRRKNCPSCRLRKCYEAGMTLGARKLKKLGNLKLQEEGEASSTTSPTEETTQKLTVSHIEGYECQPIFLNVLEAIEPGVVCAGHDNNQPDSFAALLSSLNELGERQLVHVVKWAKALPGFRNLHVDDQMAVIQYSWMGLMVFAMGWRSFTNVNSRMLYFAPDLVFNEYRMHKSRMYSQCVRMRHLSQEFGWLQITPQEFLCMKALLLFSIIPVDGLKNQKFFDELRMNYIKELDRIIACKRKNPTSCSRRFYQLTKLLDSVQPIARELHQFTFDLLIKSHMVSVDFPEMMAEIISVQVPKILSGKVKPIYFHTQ
Procedure, shortened: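 MDA-kb2 cells carrying MMTV-luciferase (AR/GR responsive), 3,000 cells/well, co-treated with 3.0 uM nilutamide final. Compounds at 15 concentrations, 16 hr at 37C without CO2. Luciferase luminescence read after 30 min with ONE-Glo.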
% is set by controls: 0 for no effect and ±100 for the full control effect.

O=c1c(O)c(O)c1=O
inactive: outcome [1] | outcome [2] | outcome [3] | outcome [4] | Potency [5] | outcome [6] | Potency [7] | outcome [8] | outcome [9] | outcome [10] | outcome [11] | Potency [12] | outcome [13] | outcome [14]

C[C@@H]1CC[C@@]2(OC1)O[C@H]1C[C@H]3[C@@H]4CC[C@H]5C[C@@H](O)CC[C@]5(C)[C@H]4CC(=O)[C@]3(C)[C@H]1[C@@H]2C
inactive: activity change, negative = cytotoxicity [1] 4.19% [at 8.39 µM] | viability change, negative = cytotoxic [2] -4.38% [at 8.39 µM] | activity change [4] -0.0264% [at 8.39 µM] | activity change, negative = inhibition [5] 0.87% [at 8.39 µM] | activity change, negative = cytotoxicity [6] 0.258% [at 8.39 µM] | activity change, negative = cytotoxicity [7] 3.8% [at 8.39 µM] | activity change, negative = cytotoxicity [8] 3.19% [at 8.39 µM] | activation [15] 0.597% [at 8.39 µM] | cAMP activity change [9] -0.224% [at 8.39 µM] | activity change, negative = inhibition [10] -0.41% [at 8.39 µM] | activity change, negative = cytotoxicity [11] 0.111% [at 8.39 µM] | activation [16] -0.697% [at 8.39 µM] | activity change, negative = inhibition [12] 17.4% [at 8.39 µM] | activity change, negative = cytotoxicity [13] 12.3% [at 8.39 µM] | activity change, negative = cytotoxicity [17] 3.64% [at 8.39 µM] | viability change, negative = cytotoxic [14] -1.38% [at 6.97 µM]

CC(C)(C)c1ccc(N)cc1
inactive: outcome [1] | outcome [2] | outcome [4] | Potency [5] | Potency [18] | outcome [19] | outcome [6] | Potency [7] | outcome [8] | Potency [15] | outcome [11] | Potency [16] | Potency [12] | outcome [13] | Potency [17] | outcome [14]

CC(=O)SC[C@@H](C)C(=O)N1CCC[C@H]1C(=O)N[C@@H](Cc1ccccc1)C(=O)O
inactive: outcome [1] | outcome [2] | outcome [4] | Potency [5] | outcome [6] | Potency [7] | outcome [8] | Potency [15] | outcome [9] | outcome [11] | Potency [12] | outcome [13] | Potency [17] | outcome [14]

C=CCn1cc[n+](C)c1
inactive: outcome [1] | outcome [2] | outcome [4] | Potency [5] | outcome [19] | outcome [6] | Potency [7] | outcome [8] | Potency [15] | outcome [9] | outcome [10] | outcome [11] | Potency [12] | outcome [13] | Potency [17] | outcome [14]

COCCCOc1cc(C[C@@H](C[C@H](N)[C@@H](O)C[C@H](C(=O)NCC(C)(C)C(N)=O)C(C)C)C(C)C)ccc1OC
inactive: outcome [1] | outcome [2] | outcome [4] | Potency [5] | outcome [6] | Potency [7] | outcome [8] | Potency [15] | outcome [9] | outcome [10] | outcome [11] | Potency [16] | outcome [13] | Potency [17] | outcome [14]

N#Cc1cc(NC(=O)C(=O)O)c(Cl)c(NC(=O)C(=O)O)c1
inactive: outcome [1] | outcome [2] | outcome [4] | outcome [6] | outcome [20] | outcome [8] | Potency [15] | outcome [9] | outcome [10] | outcome [11] | Potency [16] | Potency [12] | outcome [13] | Potency [17] | outcome [14]

CCCCCC(=O)CC
inactive: outcome [1] | outcome [2] | outcome [4] | Potency [5] | outcome [6] | Potency [7] | outcome [9] | outcome [10] | outcome [11] | outcome [13] | outcome [14]

C=CCON/C(CCC)=C1\C(=O)CC(C)(C)C(C(=O)OC)=C1O
inactive: outcome [1] | outcome [2] | outcome [4] | Potency [5] | Potency [18] | outcome [19] | outcome [6] | outcome [8] | outcome [9] | outcome [10] | outcome [11] | Potency [16] | Potency [12] | outcome [13] | Potency [17] | outcome [14]

Source: PubChem BioAssay (Tox21)
